Experimental data as given in PubChem BioAssay AID2546 (National Center for Advancing Translational Sciences (NCATS), 2010).
Out of some 310,000 compounds screened, about 11,000 (3.5%) were called active. Not shown: some 8% with an inconclusive outcome. Calls come from the whole dose curve; as a rule, active = well fitted inhibition curve with a large enough effect; inconclusive = small, poorly fitted or top-dose-only effect, or effect the other way; inactive = flat fitted curve, though single readings scatter. Many of the other results were omitted from the sample, so actives are more common in it than they were.

assay: VP16 counterscreen qHTS for inhibitors of ROR gamma transcriptional activity; details: Drosophila S2 Gal4-VP16 UAS-luciferase, luminescence, 20 h; series mostly up to 53.6 µM; activity, negative = inhibition: at the top concentration;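 note: Gal4-VP16 expression switched on by copper sulfate through the metallothionein promoter; nearly all actives have a fitted effect of over 50% in size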
% is set by controls: 0 for no effect and ±100 for the full control effect; potency is the fitted concentration of half-maximal effect.

SMILES	activity, negative = inhibition	Potency
CCSc1nc2sc3c(c2c(=O)[nH]1)CC(C)(C)OC3	1.94% (inactive)	
COc1ccc(C2(O)C(=O)Nc3ccccc32)cc1 (stereo unspecified)	1.98% (inactive)	
CCOC(=O)CN/C=C(\C#N)c1ccc(F)cc1	-4.69% [at 10 µM] (inactive)	
CC(=O)Nc1ccc(C(=O)N(C2=NC(C)CS2)c2ccc(Cl)cc2)cc1 (stereo unspecified)	3.56% (inactive)	
O=C(/C=C/c1ccc([N+](=O)[O-])o1)NNC(=O)c1ccc(F)cc1		4.47 µM (active)
O=C(N/N=C/c1cc([N+](=O)[O-])ccc1O)/C(=C\c1cccs1)NC(=O)c1ccccc1		10 µM (active)
CCOC(=O)c1c(-c2ccccc2)oc2ccc(OCC(N)=O)cc12	-2.89% (inactive)	
O=C(NCCOCc1ccc(Cl)cc1)c1ncn[nH]1	2.55% (inactive)	
O=C(NCCc1ccc(Cl)cc1Cl)c1cc([N+](=O)[O-])c[nH]c1=O	2.24% (inactive)	
O=C(NC1CCCCCCC1)c1cccs1	-16.3% (inactive)	
COc1cccc(NC(C)=[N+](C)CCNS(=O)(=O)c2ccc(Cl)cc2)c1		inactive
O=C(c1ccc(OC2CCN(C/C=C/c3ccc(F)cc3)CC2)cc1)N1CCCCC1	7.64% (inactive)	
CC1CCCCN1C(=S)NCc1ccccc1 (stereo unspecified)	22.1% (inactive)	
Cc1ccc(OCCOCCOc2ccc(Br)cc2/C=N\NC(=O)c2ccncc2)cc1		25.1 µM (active)
O=C(c1cnn(-c2ccc(Cl)cc2)c1)c1ccccc1O	-29.8% (inactive)	
CC(C)[C@H](NC(=O)N1CCn2c1nc1ccccc12)C(=O)NCCc1ccccc1	0% (inactive)	
O=C(Nc1cn(-c2ccccc2)nc1-c1ccccc1)c1ccccc1	-10.9% (inactive)	
Cc1ccc(OCC(=O)Nn2cnc3ccccc32)cc1	-19% (inactive)	
Cc1cc(-c2n[nH]c(=S)n2/N=C/c2ccco2)n[nH]1	-4.55% (inactive)	
O=C(N/N=C/c1ccc(O)c2ccccc12)c1cccnc1	5.43% (inactive)	
CCOc1ccc(-c2n[nH]c(C)c2-c2ccccn2)c(O)c1	-5.31% (inactive)	
O=C(Nc1ccccc1-c1nc2ccccc2[nH]c1=O)c1cccs1	4.25% (inactive)	
Cc1cc(N2CCCC2)n2nc(C)c(-c3ccccc3)c2n1	8.17% (inactive)	
O=C(/C=C/c1ccc(F)cc1)NCCNC(=O)/C=C/c1ccc(F)cc1	0.732% (inactive)	
COc1cccc2sc(NNC(=O)c3nc4ccccc4s3)nc12		2 µM (active)
COC(=O)CSc1nccc(-c2cccs2)n1	-4.83% (inactive)	

SMILES	activity, negative = inhibition	Potency
CCOC(=O)Cc1csc(NC(=O)CN(C)S(=O)(=O)c2ccc3c(c2)CCC(=O)N3)n1		11.2 µM (active)
COc1ccc(C(CNC(=O)COc2ccccc2OC)N2CCCCC2)cc1 (stereo unspecified)	-0.743% (inactive)	
CCOCCCn1c(SCC(=O)Nc2cc(OC)ccc2OC)nc2ccccc2c1=O	-6.3% (inactive)	
COc1cc(OC)c2c(-c3cccc(-c4cccc(N)c4)c3)cc(=O)oc2c1		10 µM (active)
Cc1ccc2oc(C(=O)N3CCN(C)C[C@@H]3C(C)C)c(C)c2c1	20.7% (inactive)	
O=C(NC(Nc1nc2ccc([N+](=O)[O-])cc2s1)(C(F)(F)F)C(F)(F)F)c1ccccc1		2.82 µM (active)
CCOc1ccc(C(=O)NC(=S)Nc2ccc(N3CCOCC3)c(Cl)c2)cc1[N+](=O)[O-]		3.98 µM (active)
O=C(O)COc1ccc(-c2nccc(-c3cccs3)n2)cc1		15.8 µM (active)
CSc1ncc(C(=O)Nc2ccc(C)cc2C)c(C)n1	-4.09% (inactive)	
COc1ccc(C(=O)NC(C)CCc2ccccc2)c(OC)c1 (stereo unspecified)	14.5% (inactive)	
CCOC(=O)c1c(C)[nH]c(C)c1S(=O)(=O)N(C)CC(=O)Nc1ccccc1C	0% (inactive)	
Fc1ccccc1/C=N/n1c(-c2cccnc2)n[nH]c1=S	-12.9% (inactive)	
Cc1c(C(=O)NCC(c2ccco2)N2CCCC2)oc2ccc(Cl)cc12 (stereo unspecified)	-2.12% (inactive)	
Cc1cc(=O)[nH]c(SCc2cccc(F)c2)n1	11.1% (inactive)	
Cc1cccc(NC(=O)NC(=S)NC(=O)c2ccccc2)c1		5.01 µM (active)
O=c1[nH][nH]c(=O)c2cc(N3CCCC3)ccc12	1.98% (inactive)	
CN(CCOc1ccc(CC2SC(=O)NC2=O)cc1)c1ccccn1 (stereo unspecified)	6.05% (inactive)	
COc1ccc2c(c1OC)C(=O)N(c1ccc(O)cc1)C2	1.37% (inactive)	
O=C(CN(c1cc(C(F)(F)F)ccc1Cl)S(=O)(=O)c1ccccc1)NCc1cccnc1	-0.095% (inactive)	
COc1cccc(NC(=O)CN(C)C(=O)Cc2ccc(Cl)cc2Cl)c1	12.1% (inactive)	
COc1ccc(/C=C/C(=O)NC(=S)N2CCCC(C(N)=O)C2)cc1 (stereo unspecified)	-11.2% (inactive)	
COc1ccc(C(=O)NC(=S)Nc2ccc(Cl)cn2)cc1OC		12.6 µM (active)
CC1CN/C(=C\C(=O)c2ccc(Br)cc2)C(=O)N1 (stereo unspecified)		11.2 µM (active)
Cc1ccccc1-c1n[nH]c(=S)n1/N=C/c1ccc(-c2ccccc2Br)o1	-9.75% (inactive)	
COC(=O)Cc1ccc(OCC(=O)Nc2ccc(OC(F)(F)F)cc2)cc1	-4.79% (inactive)	
